Compound activity: PubChem, The Scripps Research Institute Molecular Screening Center
In the library only some 0.84% were active in any assay of this set; here they are far more common.
TR-FRET SRC-2 ct: flags TR-FRET format artefacts in PPARgamma SRC-2 recruitment agonist screen. TR-FRET artefact counter-screen; hits give high values. TR-FRET ratio at 8 µM. 200,000 tested, 0.4% active
PPARg SRC-2 ag: PPARgamma-driven SRC-2 recruitment agonism; AID 1032; activation, % at 8 µM; PPARgamma LBD-SRC-2 recruitment, biochemical; P37231; 200,000 tested, 0.34% active; in the data active = activation above about 22%
PPARg SRC-3 ag: agonists of human PPARgamma SRC-3 coactivator recruitment. activation, % at 8 µM. biochemical PPARgamma/SRC-3 coactivator recruitment assay. 200,000 tested, 0.26% active. AID 731; in the data active = activation above about 23%
SRC3 TRFRET art: counter-screen for PPARgamma SRC-3 recruitment agonists: TR-FRET artefact; PPARgamma/SRC-3 format; hits give high values; TR-FRET ratio at 8 µM; 99,000 tested, 0.39% active; AID 1048
PPARg SRC1 recr: promotes SRC-1 coactivator recruitment by human PPARgamma; P37231; PPARgamma-SRC-1 coactivator recruitment biochemical assay; activation, % at 8 µM; 200,000 tested, 0.41% active; in the data active = activation above about 19%
SRC1 TRFRET art: flags TR-FRET format artefacts in PPARgamma SRC-1 recruitment agonist screen; TR-FRET detection artefact counter-screen, emission ratio; hits give high values; TR-FRET ratio at 8 µM; 99,000 tested, 0.34% active; in the data active = TR-FRET ratio above about 2300
PPARg SRC2 ag: human PPARgamma SRC-2 recruitment agonism, confirmation | shares compounds with PPARg SRC-3 ag | biochemical SRC-2 recruitment by PPARgamma | activation, % at 8 µM | 790 tested, 52% active | AID 1297; in the data active = activation above about 22%
PPARg SRC1 conf: confirmation of agonists of SRC-1 recruitment by human PPARgamma; shares compounds with PPARg SRC-3 ag; PPARgamma–SRC-1 coactivator recruitment biochemical assay; activation, % at 8 µM; 790 tested, 43% active; AID 1300; in the data active = activation above about 20%
PPARg SRC3 conf: human PPARgamma SRC-3 recruitment agonism, confirmation; shares compounds with PPARg SRC-3 ag; biochemical PPARgamma-SRC-3 coactivator recruitment, agonist mode; activation, % at 8 µM; 790 tested, 29% active; in the data active = activation above about 24%
Each line names hits and unclear results; the compound was inactive in the other large screens (follow-up assays come after a bar, where shown). Rule as the data show it, unless noted: active = TR-FRET ratio above about 2000; inactive = the rest.

Cc1cc(Cl)ccc1OCC(=O)NCCCN1CCOCC1	none (no result: SRC3 TRFRET art, SRC1 TRFRET art)
CSc1oc(-c2ccccc2)nc1S(=O)(=O)c1ccc(C)cc1	PPARg SRC-2 ag 26, SRC3 TRFRET art 2062 | PPARg SRC2 ag 25 | PPARg SRC1 conf 20 | PPARg SRC3 conf inactive
Cc1ccc(CNC(=O)CSc2c3c(nc4cc(Cl)ccc24)CCCC3)o1	PPARg SRC-2 ag 28 (no result: SRC3 TRFRET art, SRC1 TRFRET art) | PPARg SRC2 ag 27 | PPARg SRC1 conf inactive | PPARg SRC3 conf inactive
CCCCc1nc2sc3c(SCC(=O)NCc4ccco4)ncnc3c2c2c1CCC2	PPARg SRC1 recr 22 (no result: SRC3 TRFRET art, SRC1 TRFRET art) | PPARg SRC2 ag 38 | PPARg SRC1 conf 26 | PPARg SRC3 conf 26
CCCNc1nc(C)c(C(C)=O)cc1C#N	none (no result: SRC3 TRFRET art, SRC1 TRFRET art)
CCCc1cc(=O)oc2cc(C)cc(O)c12	TR-FRET SRC-2 ct 2043, PPARg SRC-2 ag 28, PPARg SRC-3 ag 27 (no result: SRC3 TRFRET art, SRC1 TRFRET art) | PPARg SRC2 ag inactive | PPARg SRC1 conf inactive | PPARg SRC3 conf inactive
COC(=O)Cc1c(C)c2c(O)cc(C)cc2oc1=O	TR-FRET SRC-2 ct 2058, PPARg SRC-2 ag 30, PPARg SRC-3 ag 35, PPARg SRC1 recr 20 (no result: SRC3 TRFRET art, SRC1 TRFRET art) | PPARg SRC2 ag 27 | PPARg SRC1 conf 21 | PPARg SRC3 conf inactive
CC(C(=O)NCCN1CCOCC1)(c1ccccc1)c1ccccc1	none
COc1ccc(NC(=O)/C(=C\c2ccc3c(c2)OCO3)NC(C)=O)cc1	none
O=C(Nc1ccc(Br)cn1)c1cccc2c1-c1ccccc1C2=O	none
CCc1ccc(CNC(=O)CN2C(=O)COc3ccccc32)cc1	none
COc1ccccc1C1Nc2cccc3cccc(c23)N1	PPARg SRC1 recr 19 (no result: SRC3 TRFRET art, SRC1 TRFRET art) | PPARg SRC2 ag inactive | PPARg SRC1 conf inactive | PPARg SRC3 conf inactive
CC1CCCCC1NC1=NCCCS1 (configuration not stated)	none
O=C(Cc1ccccc1)Nc1ccc2c(c1)CCC2	none
COC(=O)c1cc(-c2ccc3c(c2)OCO3)nc2ccccc12	none
CCOC(=O)CC(=O)CSc1ncnc2c1oc1ccccc12	TR-FRET SRC-2 ct 3929, PPARg SRC-2 ag 87, PPARg SRC-3 ag 138, PPARg SRC1 recr 96 (no result: SRC3 TRFRET art, SRC1 TRFRET art) | PPARg SRC2 ag 55 | PPARg SRC1 conf 36 | PPARg SRC3 conf 37
O=c1c(Br)c(Br)cnn1-c1ccccc1	TR-FRET SRC-2 ct 2405, PPARg SRC-2 ag 34, PPARg SRC-3 ag 32, SRC3 TRFRET art 2406, PPARg SRC1 recr 38, SRC1 TRFRET art 2662 | PPARg SRC2 ag 29 | PPARg SRC1 conf inactive | PPARg SRC3 conf inactive
COc1ccc(-c2nc(SCC(=O)NC3CCCC3)c(-c3ccc(OC)cc3)[nH]2)cc1	PPARg SRC-2 ag 24 | PPARg SRC2 ag inactive | PPARg SRC1 conf inactive | PPARg SRC3 conf inactive
Cn1c(=S)[nH]c2c(c1=O)C(C)(C)Cc1ccccc1-2	TR-FRET SRC-2 ct 2681, PPARg SRC-2 ag 45, PPARg SRC-3 ag 25, SRC3 TRFRET art 2669, PPARg SRC1 recr 40, SRC1 TRFRET art 3109 | PPARg SRC2 ag 37 | PPARg SRC1 conf 24 | PPARg SRC3 conf 24
Cc1ccccc1OCCc1c(C)[nH]c(=S)[nH]c1=O	none
Cc1ccc(S(=O)(=O)NCCCCCC(=O)Nc2cccc(C)c2)cc1	none
CCN(CC)CCCNC(=O)CSc1c2c(nc3cc(Cl)ccc13)CCCC2	TR-FRET SRC-2 ct 2152, PPARg SRC-2 ag 34, SRC3 TRFRET art 2400, PPARg SRC1 recr 33, SRC1 TRFRET art 2550 | PPARg SRC2 ag 26 | PPARg SRC1 conf inactive | PPARg SRC3 conf inactive
COc1cccc(CN2CCNC(=O)C2CC(=O)N(C)Cc2cnccn2)c1OC (configuration not stated)	none
